# Shn3 3UTR inh – Schnurri-3 reporter inhibition in Clone20 osteoblasts | Clone20 osteoblast Shn3 3'UTR firefly luciferase, 24 h | inhibition, % at 12.5 µM | 360,000 tested, 0.52% active;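 active means mean inhibition of at least 75% with every replicate also reaching 75%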;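 further: 0% = median of neutral control wells and 100% = pilot-screen positive control compound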
# MITF TRPM1 inh – inhibitors of MITF-driven TRPM1 promoter in melanoma cells; SK-MEL-5 TRPM1 promoter luciferase, 24 h; AID 488899; 330,000 tested, 0.83% active; inhibition, % at 12.5 µM;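 active means mean inhibition across replicates of 60% or more, whatever share of single replicates reaches that level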
# Peg3 promoter – reduces Peg3 promoter-driven luciferase expression in HeLa; HeLa PEG-Prom luciferase reporter, luminescence, overnight; inhibition, % at 20 µM; 360,000 tested, 1.7% active; AID 588405;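 active means inhibition of at least 50% at 20 µM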
# CF NFkB inh – cystic fibrosis NF-kB activation inhibition; KKLEB NF-kB-GFP reporter, PAF-induced, GFP fluorescence overnight; 360,000 tested, 0.86% active; inhibition, % at 5 µM;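 active means at least 50% inhibition at 5 µM, scaled per plate between neutral and stimulator controls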;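 further: PAF is a Pseudomonas aeruginosa culture filtrate used as stimulus; plate controls were PAF-stimulated DMSO wells for no effect and unstimulated DMSO wells for full effect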
# HIF-2a block – inhibitors of HIF-2a; 786-0 RCC cells HIF-2a reporter, luciferase luminescence, overnight; inhibition, % at 18.8 µM; 360,000 tested, 0.72% active; AID 624352;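 active means inhibition of the luminescence signal of 40% or more relative to plate controls, in a single-dose primary screen at 18.75 µM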
# KKLEB tox – reduces viability of KKLEB cystic fibrosis airway cells; KKLEB CF airway cells viability, ATPlite luminescence, overnight; active compounds read low; cells stimulated with P. aeruginosa culture filtrate; activity change (cytotoxicity), % at 5 µM; 360,000 tested, 0.36% active;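 active means corrected activity change at or below -50% at 5 µM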
# The depositor's hits bear a star; ? = inconclusive; . = not tested or not shown. A selection: hits, their analogues and other compounds. The true share with any hit is near 2.8%.
SMILES,Shn3 3UTR inh,MITF TRPM1 inh,Peg3 promoter,CF NFkB inh,HIF-2a block,KKLEB tox
CC(=O)c1c(C)[nH]c(C(=O)COc2ccc3ccc(=O)oc3c2)c1C,12.4,-0.5,68.2*,-28.2,-1.3,-1.7
O=C(O)CCC(=O)c1ccc2c(c1)OCCO2,-9.2,-21.3,-26.8,-2.0,-25.8,6.3
O=C(O)c1ccc(S(=O)(=O)/N=C2\C=C(Nc3ccccc3F)C(=O)c3ccccc32)cc1,?,46.4,103.8*,102.0*,-14.2,-69.6*
O=C(CC1C[C@H](C(=O)N2CCOCC2)[C@@]2(CCC3CCCC3)c3[nH]c4ccccc4c3CCN2C1=O)NCc1cccc(C(F)(F)F)c1 (stereo partly drawn),79.1,52.3,90.2*,34.7,13.2,-34.8
Cc1ccc(C)c(OCCn2cc(/C=C(\C#N)C(=O)NCc3ccco3)c3ccccc32)c1,23.3,21.6,23.8,56.9*,-5.0,-58.0*
CNc1ccc(Br)cc(C(=O)/C=C/c2cccc(Cl)c2Cl)c1=O,-1.2,80.6*,105.6*,46.0,13.4,-20.1
CC(C)(C)c1ccc(O)c(N=Cc2cc(Br)ccc2O)c1,39.8,25.1,46.6,3.6,51.9*,-28.1
C/C(=N\NC(=O)c1cccc2ccccc12)c1ccccn1,90.4*,76.1*,-16.1,-32.1,-57.8,4.0
O=C(O)CSc1ncnc2scc(-c3ccccc3)c12,-2.2,-7.0,-142.4,8.7,13.7,5.9
Cc1cc2ccccn2c1C(=O)c1ccc([N+](=O)[O-])o1,61.6,36.4,98.9*,30.0,37.6,-21.4
O=C(Nc1ccccc1)c1nc[nH]c1C(=O)NCCNC(=O)c1[nH]cnc1C(=O)Nc1ccccc1,13.4,13.8,40.6,66.5*,-5.0,-10.7
O=c1[nH]c(CSc2nc3ccccc3o2)nc2c1cnn2-c1ccccc1,2.4,0.7,52.7*,-3.0,16.0,-5.4
C[C@@H]1CN([C@@H](C)CO)C(=O)Cc2cc(NC(=O)Nc3ccc(C(F)(F)F)cc3)ccc2O[C@@H]1CN(C)S(=O)(=O)c1ccc(Cl)cc1,34.7,47.1,59.9*,26.2,-15.3,-5.3
Cc1cccn2c(=O)c3cc(C(=O)NC4CCCCC4)c(=N)n(Cc4ccccc4)c3nc12,31.2,23.8,54.2*,26.9,5.8,-12.3
O=C1CCC(C(=O)OCc2cc(=O)oc3ccc4ccccc4c23)=NN1,-9.0,-1.0,23.8,-53.5,12.3,0.7
CCOC(=O)/C=C(\C)Sc1cc(=O)oc2ccccc12,33.5,19.1,13.3,36.8,2.8,-34.3
COCC(=O)N1CCC(n2nccc2NC(=O)CCOc2ccccc2)CC1,-34.8,-31.9,-77.3,-4.2,-83.0,-1.4
Cc1ccc(NC2=C(NC(=O)c3ccccc3)C(=O)c3ccccc3C2=O)cc1Cl,22.8,66.5*,15.4,4.6,-23.7,3.8
CC(=O)Oc1cc(C(=O)OCC(=O)NC23CC4CC(CC(C4)C2)C3)cc(OC(C)=O)c1OC(C)=O,91.0*,-2.8,-30.7,7.7,10.2,-7.0
O=C(O)c1nc(-c2ccccc2)c(C(=O)NC2CC2)[nH]1,-16.2,.,-3.8,-13.4,1.7,2.8
O=c1oc(Cl)c(Cl)c2ccccc12,66.0,89.8*,48.1,17.1,0.6,-4.9
NC(=O)CC(NC(=O)Cc1cccc2ccccc12)c1ccc(NCC2CC2)c([N+](=O)[O-])c1 (stereo not drawn),7.6,1.6,6.0,-19.3,-1.5,-9.6
COc1ccc(Oc2c(Cl)cnn(-c3ccc(C)cc3)c2=O)cc1,15.9,3.1,7.4,-4.2,-5.5,0.0
CCN1CC(CN(C)Cc2cn(-c3ccc(C)cc3)nc2-c2cccc(C)c2)CC1=O (stereo not drawn),-8.3,-15.7,-11.3,4.4,-6.9,-22.0
CCN(CC(=O)Nc1cc(Cl)ccc1C)C(=O)c1nc2nc(C)cc(C)n2n1,-14.8,-2.2,22.0,-0.8,4.3,-10.8
O=C(CN1CCCCC1)N=Nc1c(O)[nH]c2ccccc12,-4.9,14.3,-6.5,-10.4,-41.5,14.7
COc1ccc(NC(=O)/C=C/c2cc(Br)ccc2OC)cc1,1.3,22.7,10.2,-12.7,-10.8,-7.7
Cc1cc(/C=C2\C(=N)N3N=C(C(C)C)SC3=NC2=O)c(C)n1Cc1ccccc1,2.2,-1.7,0.1,-2.9,22.9,16.7
